This note sets out measurements from PubChem BioAssay (NCATS).

Records with an inconclusive call do not appear. Activity calls are given as the source filed them. Calls come from the whole dose curve; as a rule, active = well fitted inhibition curve with a large enough effect; inconclusive = small, poorly fitted or top-dose-only effect; inactive = flat fitted curve, though single readings scatter.
% is set by controls: 0 for no effect and ±100 for the full control effect.

The test deals with Calcium and integrin-binding protein 1 (Homo sapiens) (UniProt Q99828). As to the kind of experiment: Primary qHTS for Identification of Calcium Integrin Binding Protein 1 (CIB1) Competitor (AID 1508620).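 Note: GST tagged CIB1 binding a fluorescein labelled alphaIIb integrin peptide tracer; top concentration of the series differs between compounds.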 To be noted: CIB1-GST / FITC-alphaIIb peptide fluorescence polarization; series mostly up to 114 µM; activity change, negative = inhibition: at the top concentration. The procedure, abridged: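 Fluorescence polarization competition: CIB1-GST (1 uM final) preincubated with compound 15 min at room temperature, then FITC-labeled alphaIIb peptide (100 nM final) added for another 15 min. Polarization read at Ex 480/Em 540.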
Chain of Calcium and integrin-binding protein 1 (Homo sapiens) (Q99828 whole entry, looked up): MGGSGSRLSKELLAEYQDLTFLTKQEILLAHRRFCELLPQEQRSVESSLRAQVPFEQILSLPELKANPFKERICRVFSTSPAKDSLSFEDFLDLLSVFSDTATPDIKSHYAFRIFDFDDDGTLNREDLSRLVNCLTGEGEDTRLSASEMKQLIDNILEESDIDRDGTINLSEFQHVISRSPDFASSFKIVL
In general terms: qHTS replaces the single test concentration by a dilution series.
In the case of `CC1(C)CCCC2(C)C1C(=O)C=C(C(=O)O)C2(O)C(=O)O` (centres undefined), the “activity change, negative = inhibition” value was 4.7% (inactive).
The same measure for `COC(=O)c1cc2c(C(F)(F)F)cc(-c3ccccc3)cc2n1O`: -13.3% (inactive).
For `O=[N+]([O-])c1cn2c(n1)OC[C@@H](OCc1ccc(-c3ccc(OC(F)(F)F)cc3)nc1)C2` the value was 4.06% (inactive); for `C=C1C(=O)O[C@@H]2C[C@]3(C)[C@@H](CCC(C)O)[C@@H]3C[C@H]12` (some centres undefined), 1.63% (inactive).
